Among all 5,500 compounds or so, about 2,000 (36%) were called active. Roughly 18% stayed inconclusive and do not appear here. Some of the results follow. A number with no mark means an inactive call. Cut-off read from the data, not from the text of the source: active = normalized growth mostly below about 0.91 (no sharp cut-off); inconclusive = no clear call, values can overlap the other calls; inactive = mostly above about 0.92.
Assay: chemical genetic growth profiling, strain panel (AID 1159580);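 note: tested at 20 µM; growth read once vehicle control cultures reached saturation at 30 °C; 1 = growth at the plate median or of vehicle wells; lower values mean less growth of the strain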
Conditions: growth OD

O=c1cc(-c2ccccc2)oc2c(O)c(O)ccc12
normalized growth (S. cerevisiae deletion strains, locus YJR066W, strain TOR1, active compounds read low): 0.985
normalized growth (S. cerevisiae deletion strains, locus YJR075W, strain HOC1, active compounds read low): 1.01
normalized growth (S. cerevisiae deletion strains, locus YKL009W, strain mrt4, active compounds read low): 0.96
normalized growth (S. cerevisiae deletion strains, locus YKL068W, active compounds read low): 0.976
normalized growth (S. cerevisiae deletion strains, locus YKL085W, strain MDH1 (second series), active compounds read low): 0.986
normalized growth (S. cerevisiae deletion strains, locus YKL085W, strain MDH1, active compounds read low): 0.986
normalized growth (S. cerevisiae deletion strains, locus YKL160W, strain elf1, active compounds read low): 0.986
normalized growth (S. cerevisiae deletion strains, locus YKR001C, strain vps1, active compounds read low): 0.89 (active)
normalized growth (S. cerevisiae deletion strains, locus YKR026C, strain gcn3, active compounds read low): 0.993
normalized growth (S. cerevisiae deletion strains, locus YKR091W, strain srl3, active compounds read low): 0.995
normalized growth (S. cerevisiae deletion strains, locus YLL001W, strain dnm1, active compounds read low): 0.984
normalized growth (S. cerevisiae deletion strains, locus YLL026W, active compounds read low): 1
normalized growth (S. cerevisiae deletion strains, locus YLL041C, strain sdh2, active compounds read low): 0.987
normalized growth (S. cerevisiae deletion strains, locus YLR027C, strain aat2, active compounds read low): 0.999
normalized growth (S. cerevisiae deletion strains, locus YLR039C, strain RIC1, active compounds read low): 0.499 (active)
normalized growth (S. cerevisiae deletion strains, locus YLR058C, strain SHM2, active compounds read low): 0.938
normalized growth (S. cerevisiae deletion strains, locus YLR102C, strain apc9, active compounds read low): 0.99
normalized growth (S. cerevisiae deletion strains, locus YLR113W, strain HOG1, active compounds read low): 1.01
normalized growth (S. cerevisiae deletion strains, locus YLR221C, strain rsa3, active compounds read low): 0.994
normalized growth (S. cerevisiae deletion strains, locus YLR258W, strain gsy2, active compounds read low): 0.987
normalized growth (S. cerevisiae deletion strains, locus YLR262C, strain YPT6 (second series), active compounds read low): 0.661 (active)
normalized growth (S. cerevisiae deletion strains, locus YLR262C, strain YPT6, active compounds read low): 0.593 (active)
normalized growth (S. cerevisiae deletion strains, locus YLR268W, strain sec22, active compounds read low): 0.768 (active)
normalized growth (S. cerevisiae deletion strains, locus YLR320W, strain mms22, active compounds read low): 1.01
normalized growth (S. cerevisiae deletion strains, locus YLR330W, strain CHS5, active compounds read low): 0.985
normalized growth (S. cerevisiae deletion strains, locus YLR342W, strain FKS1 (second series), active compounds read low): 0.764 (active)
normalized growth (S. cerevisiae deletion strains, locus YLR342W, strain FKS1, active compounds read low): 0.987
normalized growth (S. cerevisiae deletion strains, locus YLR357W, strain rsc2, active compounds read low): 0.914
normalized growth (S. cerevisiae deletion strains, locus YLR370C, strain arc18, active compounds read low): 0.99
normalized growth (S. cerevisiae deletion strains, locus YLR371W, strain rom2, active compounds read low): 0.848 (active)
normalized growth (S. cerevisiae deletion strains, locus YLR384C, strain iki3, active compounds read low): 0.989
normalized growth (S. cerevisiae deletion strains, locus YLR418C, strain cdc73, active compounds read low): 0.789 (active)
normalized growth (S. cerevisiae deletion strains, locus YML016C, strain PPZ1, active compounds read low): 0.952
normalized growth (S. cerevisiae deletion strains, locus YML032C, strain rad52, active compounds read low): 1.01
normalized growth (S. cerevisiae deletion strains, locus YML120C, strain ndi1, active compounds read low): 0.973
normalized growth (S. cerevisiae deletion strains, locus YML124C, strain tub3, active compounds read low): 0.999
normalized growth (S. cerevisiae deletion strains, locus YMR058W, strain fet3, active compounds read low): 0.966
normalized growth (S. cerevisiae deletion strains, locus YMR078C, strain ctf18, active compounds read low): 0.961
normalized growth (S. cerevisiae deletion strains, locus YMR125W, strain sto1, active compounds read low): 0.984
normalized growth (S. cerevisiae deletion strains, locus YMR129W, active compounds read low): 0.989
normalized growth (S. cerevisiae deletion strains, locus YMR205C, strain PFK2, active compounds read low): 1
normalized growth (S. cerevisiae deletion strains, locus YMR223W, strain ubp8, active compounds read low): 0.953
normalized growth (S. cerevisiae deletion strains, locus YMR231W, strain pep5, active compounds read low): 0.968
normalized growth (S. cerevisiae deletion strains, locus YMR307W, strain GAS1, active compounds read low): 0.709
normalized growth (S. cerevisiae deletion strains, locus YNL067W, strain RPL9B, active compounds read low): 0.955
normalized growth (S. cerevisiae deletion strains, locus YNL071W, strain lat1, active compounds read low): 0.985
normalized growth (S. cerevisiae deletion strains, locus YNL153C, strain GIM3, active compounds read low): 0.988
normalized growth (S. cerevisiae deletion strains, locus YNL183C, strain NPR1, active compounds read low): 1.01
normalized growth (S. cerevisiae deletion strains, locus YNL209W, strain ssb2, active compounds read low): 0.979
normalized growth (S. cerevisiae deletion strains, locus YNL233W, strain BNI4, active compounds read low): 0.922
normalized growth (S. cerevisiae deletion strains, locus YNL248C, strain rpa49, active compounds read low): 0.982
normalized growth (S. cerevisiae deletion strains, locus YNL250W, strain rad50, active compounds read low): 0.966
normalized growth (S. cerevisiae deletion strains, locus YNL271C, strain bni1, active compounds read low): 0.972
normalized growth (S. cerevisiae deletion strains, locus YNL298W, strain CLA4, active compounds read low): 0.972
normalized growth (S. cerevisiae deletion strains, locus YNL307C, strain MCK1, active compounds read low): 0.982
normalized growth (S. cerevisiae deletion strains, locus YNL322C, strain KRE1 (second series), active compounds read low): 0.993
normalized growth (S. cerevisiae deletion strains, locus YNR049C, strain mso1, active compounds read low): 0.993
normalized growth (S. cerevisiae deletion strains, locus YNR052C, strain pop2, active compounds read low): 0.916
normalized growth (S. cerevisiae deletion strains, locus YOL006C, strain TOP1, active compounds read low): 0.545
normalized growth (S. cerevisiae deletion strains, locus YOL012C, strain htz1): 0.521
normalized growth (S. cerevisiae deletion strains, locus YOL147C, strain pex11, active compounds read low): 0.977
normalized growth (S. cerevisiae deletion strains, locus YOR001W, strain rrp6, active compounds read low): 0.972
normalized growth (S. cerevisiae deletion strains, locus YOR061W, strain CKA2, active compounds read low): 0.921
normalized growth (S. cerevisiae deletion strains, locus YOR069W, strain VPS5, active compounds read low): 0.971
normalized growth (S. cerevisiae deletion strains, locus YOR070C, strain gyp1, active compounds read low): 0.982
normalized growth (S. cerevisiae deletion strains, locus YOR080W, strain dia2, active compounds read low): 0.996
normalized growth (S. cerevisiae deletion strains, locus YOR083W, strain WHI5, active compounds read low): 0.968
normalized growth (S. cerevisiae deletion strains, locus YOR106W, strain vam3, active compounds read low): 0.853 (active)
normalized growth (S. cerevisiae deletion strains, locus YOR136W, strain idh2, active compounds read low): 0.962
normalized growth (S. cerevisiae deletion strains, locus YOR144C, strain elg1, active compounds read low): 0.986
normalized growth (S. cerevisiae deletion strains, locus YOR184W, strain ser1, active compounds read low): 0.927
normalized growth (S. cerevisiae deletion strains, locus YOR231W, strain MKK1, active compounds read low): 1.06
normalized growth (S. cerevisiae deletion strains, locus YOR265W, strain rbl2, active compounds read low): 0.983
normalized growth (S. cerevisiae deletion strains, locus YOR270C, strain vph1, active compounds read low): 0.936
normalized growth (S. cerevisiae deletion strains, locus YOR290C, strain snf2, active compounds read low): 0.987
normalized growth (S. cerevisiae deletion strains, locus YOR316C, strain cot1, active compounds read low): 0.987
normalized growth (S. cerevisiae deletion strains, locus YPL051W, strain arl3, active compounds read low): 0.983
normalized growth (S. cerevisiae deletion strains, locus YPL078C, strain atp4, active compounds read low): 0.989
normalized growth (S. cerevisiae deletion strains, locus YPL106C, strain sse1, active compounds read low): 0.88
normalized growth (S. cerevisiae deletion strains, locus YPL240C, strain hsp82, active compounds read low): 0.975
normalized growth (S. cerevisiae deletion strains, locus YPL241C, strain CIN2, active compounds read low): 0.987
normalized growth (S. cerevisiae deletion strains, locus YPL256C, strain CLN2, active compounds read low): 1.06
normalized growth (S. cerevisiae deletion strains, locus YPR119W, strain clb2, active compounds read low): 0.991
normalized growth (S. cerevisiae deletion strains, locus YPR141C, strain kar3, active compounds read low): 0.974
normalized growth (S. cerevisiae deletion strains, locus YPR163C, strain tif3, active compounds read low): 0.987
normalized growth (S. cerevisiae deletion strains, locus YPR167C, strain met16, active compounds read low): 0.993
normalized growth (S. cerevisiae deletion strains, strain wtn01, active compounds read low): 0.903
normalized growth (S. cerevisiae strains, strain wild type, active compounds read low): 0.834 (active)
